According to PubChem BioAssay (NCI):
The panel holds about 83,000 compounds, 20% with a hit somewhere; the sample as a whole holds those more often.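 In brief: 96-well plates, 48 h treatment, single concentration, percent growth endpoint.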 Unmarked numbers belong to inactive results. Activity calls are given as the source filed them. How the source made its calls: active means growth percent below 10; inactive means the rest.

Tests used:
Test in all cases: NCI-60 one-dose screen, 48 h (100 = growth as untreated, 0 = no growth, -100 = all killed)
SK-MEL-2 melanoma = details: 10 µM unless noted
EKVX NSCLC = details: 10 µM
SN12C renal = details: 10 µM unless noted
UO-31 renal = details: 10 µM unless noted
TK-10 renal = details: 10 µM unless noted
ACHN renal = details: 10 µM unless noted
CAKI-1 renal = details: 10 µM unless noted
A498 renal = details: 10 µM unless noted
CCRF-CEM leukemia = details: 10 µM
MOLT-4 leukemia = details: 10 µM unless noted
SR leukemia = details: 10 µM unless noted
RPMI-8226 leukemia = details: 10 µM unless noted
OVCAR-8 ovarian = details: 10 µM unless noted
OVCAR-5 ovarian = details: 10 µM unless noted
OVCAR-4 ovarian = details: 10 µM unless noted
SK-OV-3 ovarian = details: 10 µM unless noted
IGROV1 ovarian = details: 10 µM unless noted
OVCAR-3 ovarian = details: 10 µM unless noted
HS 578T breast = details: 10 µM unless noted
NCI/ADR-RES ovarian = details: 10 µM unless noted

Structure (SMILES)	growth (SK-MEL-2 melanoma)	growth (EKVX NSCLC)	growth (SN12C renal)	growth (UO-31 renal)	growth (TK-10 renal)	growth (ACHN renal)	growth (CAKI-1 renal)	growth (A498 renal)	growth (CCRF-CEM leukemia)	growth (MOLT-4 leukemia)	growth (SR leukemia)	growth (RPMI-8226 leukemia)	growth (OVCAR-8 ovarian)	growth (OVCAR-5 ovarian)	growth (OVCAR-4 ovarian)	growth (SK-OV-3 ovarian)	growth (IGROV1 ovarian)	growth (OVCAR-3 ovarian)	growth (HS 578T breast)	growth (NCI/ADR-RES ovarian)
Nc1nc2c(c3cnccc13)C(c1cccc(Br)c1)Cc1cnccc1-2 (stereo not given)	27.2%	27.6%	27.5%	21.4%	28.5%	16.7%	25.6%	-10.6% (active)	6.84% (active)	11.6%	17.8%	-2.76% (active)	28.8%	43.9%	37.5%	30.8%	27.9%	1.08% (active)	42.3%	-4.12% (active)
CCC1(CC)C(OC)NC(Br)=C(C#N)C1(C#N)C(N)=O (stereo not given)	102%	103%	106%	85.2%	118%	108%	117%	114%	100%	88.4%	57.5%	132%	106%	249%	110%	114%	-8.89% (active)	119%	96.5%	124%
N=C(N)c1ccc(-c2ccc(-c3cc(Cl)cc(Cl)c3)s2)cc1	-46.1% (active)	-72% (active)	-77% (active)	-77.5% (active)	-74.8% (active)	-94.4% (active)	-90.2% (active)	-94.6% (active)	-67.1% (active)	-50.3% (active)	-16.6% (active)	-48.9% (active)	-12.5% (active)	-78.3% (active)	-66.1% (active)	-78.6% (active)	-73.8% (active)	-83.4% (active)	-46.8% (active)	-47.4% (active)
COC(=O)c1ccc2[nH]c(O)c(C(=Nc3ccc(N(C)C(=O)CN4CCN(C)CC4)cc3)c3ccc(C)cc3)c2c1	-31.6% (active)	23%	9.81% (active)	-81.2% (active)	-82.7% (active)	-61.1% (active)	-41.6% (active)	-73.8% (active)	1.57% (active)	-24.6% (active)	-28.2% (active)	-32.2% (active)	-17.8% (active)	29.7%	-64.3% (active)	-12.2% (active)	1.53% (active)	-60.2% (active)	-2.52% (active)	70.7%
CC(C)OC(=O)Nn1cnc2ccccc21	106%	106%	113%	93.1%	87.6%	114%	92.2%	119%	81%	75.2%	-48% (active)	98.6%	111%	96.7%	126%	114%	23.8%	111%	114%	110%
O=C1NCCN1/N=C/c1c(Cl)nc2n1CCS2	70.2%	111%	140%	58.6%	116%	108%	98.7%	156%	-62.2% (active)	96.6%	59.4%	63.7%	115%	102%	113%	111%	84%	106%	139%	114%
O=c1c(N=Nc2nccs2)c(-c2ccccc2)[nH]n1-c1nc(-c2ccccc2)cs1	22.8%	53.1%	35%	36.4%	45.6%	35.4%	35.6%	28.6%	25.5%	30.3%	33.4%	16.1%	28.1%	98.9%	39.5%	23.5%	44.2%	31.6%	38.4%	10.1%
CCC(CCCN1C(=O)c2ccccc2C1=O)Nc1cc(OC)cc2c(C)ccnc12 (stereo not given)	87%	84.5%	97.8%	115%	120%	100%	75.7%	60%	105%	66.3%	54.9%	96%	98.7%	99.9%	73.8%	100%	137%	99.1%	86.7%	121%
